# Source: PubChem BioAssay (NCI)
# About 79,000 compounds went through this panel and 15% of them were active in at least one assay; those are over-represented in the sample as a whole. A number with no mark means an inactive call. Calls of active or inactive are those of the source. No stated cut-off is given here; in the data, active means growth inhibition above about 70%; inactive means the rest.
# Legend:
# [1] = NCI Yeast Anticancer Drug Screen. Data for the rad52 strain (AID 147);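 further: 0% = growth of vehicle-treated control cultures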; details: S. cerevisiae rad52 mutant growth inhibition, active compounds read high
# Method in brief: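 Measured: yeast growth inhibition. System: strain with a defined DNA damage repair alteration. Reference: vehicle-treated control cultures.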
# [2] = NCI Yeast Anticancer Drug Screen. Data for the wt1 strain (AID 149);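 further: 0% = growth of vehicle-treated wt1 cultures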; details: S. cerevisiae wt1 strain (SPY 50644) growth inhibition, active compounds read high
# Method in brief: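 Measured: growth of wt1 yeast under compound versus vehicle treatment, reported as inhibition.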
# [3] = NCI Yeast Anticancer Drug Screen. Data for the rad50EPP+ strain (AID 151);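 further: 0% = growth of vehicle-treated control cultures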; details: S. cerevisiae rad50 mutant strain, active compounds read high
# Method in brief: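 One strain with a rad50 alteration (rad50EPP+) was compound-treated, its growth then compared to that of vehicle controls.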
# [4] = NCI Yeast Anticancer Drug Screen. Data for the mgt1 strain (AID 153); details: S. cerevisiae mgt1 mutant growth inhibition, active compounds read high
# Method in brief: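 After exposure of the mgt1 yeast mutant to compound, growth was measured and reported as inhibition compared with vehicle controls.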
# [5] = NCI Yeast Anticancer Drug Screen. Data for the rad50 strain (AID 155);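 further: 0% = growth of vehicle-only cultures of the same strain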; details: S. cerevisiae rad50 strain growth inhibition, active compounds read high
# Method in brief: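 Growth of the mutant yeast was measured after compound exposure and referenced to vehicle-treated cultures.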
# [6] = NCI Yeast Anticancer Drug Screen. Data for the mec2-1 strain (AID 157); details: S. cerevisiae mec2-1 strain, active compounds read high
# Method in brief: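 Test agents were screened against the mec2-1 yeast strain, with defined DNA repair or cell cycle alteration. Growth was scored as inhibition against vehicle-only controls.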
# [7] = NCI Yeast Anticancer Drug Screen. Data for the rad14 strain (AID 159);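 further: 0% = growth of vehicle-treated control cultures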; details: S. cerevisiae rad14 strain growth inhibition, active compounds read high
# Method in brief: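 Here, inhibition of yeast growth was measured after compound exposure, using a strain with a genetic defect in DNA damage repair and vehicle-treated cultures as the reference.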
# [8] = NCI Yeast Anticancer Drug Screen. Data for the sgs1 mgt1 strain (AID 161);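 further: 0% = growth of cultures given vehicle only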; details: S. cerevisiae sgs1 mgt1 strain, active compounds read high
# Method in brief: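 Mutant yeast exposed to compound; growth scored against vehicle-only wells.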
# [9] = NCI Yeast Anticancer Drug Screen. Data for the CLN2oe strain (AID 163);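 further: 0% = growth of vehicle-only control cultures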; details: S. cerevisiae CLN2oe strain, active compounds read high
# Method in brief: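 Here, growth inhibition in a cell-cycle-altered yeast strain after compound exposure was quantified against vehicle control growth.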
# [10] = NCI Yeast Anticancer Drug Screen. Data for the cln2 rad14 strain (AID 165);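 further: 0% = growth equal to vehicle treated cultures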; details: S. cerevisiae cln2 rad14 strain, active compounds read high
# Method in brief: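 Growth of compound-exposed yeast (cln2 rad14 genotype) measured and expressed as inhibition relative to vehicle.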
# [11] = NCI Yeast Anticancer Drug Screen. Data for the bub3 strain (AID 167); details: S. cerevisiae bub3 mutant strain, active compounds read high
# Method in brief: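 Whole-cell yeast assay. The mutant strain was incubated with compounds, and growth inhibition was determined by comparison with vehicle-treated cells.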
# [12] = NCI Yeast Anticancer Drug Screen. Data for the wt2 strain (AID 169);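 further: 0% = growth of vehicle-treated yeast cultures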; details: S. cerevisiae wt2 strain growth inhibition, active compounds read high
# Method in brief: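 Genetically defined yeast strains from a DNA-repair/cell-cycle panel were used. Compound-exposed yeast growth was measured, and the inhibition was calculated relative to vehicle treatment.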
# [13] = NCI Yeast Anticancer Drug Screen. Data for the mlh1 strain (AID 171);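 further: 0% = growth of vehicle-treated control cultures of the same strain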; details: S. cerevisiae mlh1 strain growth inhibition, active compounds read high
# Method in brief: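 Here the genetically defined yeast mutant is grown with each compound, and the extent to which its growth falls below that of vehicle-exposed cells is reported.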
# [14] = NCI Yeast Anticancer Drug Screen. Data for the sgs1 strain (AID 173);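 further: 0% = growth of vehicle-only control cultures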; details: S. cerevisiae sgs1 mutant, active compounds read high
# Method in brief: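 Relative growth inhibition, referenced to vehicle, was determined in a yeast strain with a defined alteration affecting DNA damage repair or cell cycle control after compound exposure.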
# [15] = NCI Yeast Anticancer Drug Screen. Data for the mlh1 rad18 strain (AID 175); details: S. cerevisiae mlh1 rad18 strain growth inhibition, active compounds read high
# Method in brief: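 In this whole-cell yeast screen, a strain with altered DNA damage repair is challenged with compound, and its growth is measured against matched vehicle-treated controls.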
# [16] = at 5.0 µM (retest, dose inferred, filed as 0.5)
# [17] = at 50.0 µM (retest, dose inferred, filed as 5.0)
smiles,measurement,setting,value
Cc1ccc(S(=O)(=O)NC(=O)C2C(=O)CC3(CCCCC3)CC2=O)cc1,growth inhibition,[1]; at 1.2 µM,-22%
same,growth inhibition,[1]; at 3.7 µM,-37%
same,growth inhibition,[1]; at 11.0 µM,-34%
same,growth inhibition,[1]; at 33.0 µM,7%
same,growth inhibition,[1]; at 100.0 µM,36%
same,growth inhibition,[2]; at 1.2 µM,-22%
same,growth inhibition,[2]; at 3.7 µM,-16%
same,growth inhibition,[2]; at 11.0 µM,-20%
same,growth inhibition,[2]; at 33.0 µM,67%
same,growth inhibition,[2]; at 100.0 µM,83% (active)
same,growth inhibition,[3]; at 1.2 µM,-3%
same,growth inhibition,[3]; at 3.7 µM,-21%
same,growth inhibition,[3]; at 11.0 µM,-18%
same,growth inhibition,[3]; at 33.0 µM,-12%
same,growth inhibition,[3]; at 100.0 µM,-21%
same,growth inhibition,[4]; at 1.2 µM,-24%
same,growth inhibition,[4]; at 3.7 µM,-16%
same,growth inhibition,[4]; at 11.0 µM,-13%
same,growth inhibition,[4]; at 33.0 µM,80% (active)
same,growth inhibition,[4]; at 100.0 µM,85% (active)
same,growth inhibition,[5]; at 1.2 µM,-12%
same,growth inhibition,[5]; at 3.7 µM,-6%
same,growth inhibition,[5]; [16],10%
same,growth inhibition,[5]; at 11.0 µM,-23%
same,growth inhibition,[5]; at 33.0 µM,5%
same,growth inhibition,[5]; [17],25%
same,growth inhibition,[5]; at 50.0 µM,-9.4%
same,growth inhibition,[5]; at 100.0 µM,35%
same,growth inhibition,[6]; at 1.2 µM,-25%
same,growth inhibition,[6]; at 3.7 µM,-30%
same,growth inhibition,[6]; [16],12%
same,growth inhibition,[6]; at 11.0 µM,20%
same,growth inhibition,[6]; at 33.0 µM,79% (active)
same,growth inhibition,[6]; [17],26%
same,growth inhibition,[6]; at 50.0 µM,30.1%
same,growth inhibition,[6]; at 100.0 µM,83% (active)
same,growth inhibition,[7]; at 1.2 µM,-29%
same,growth inhibition,[7]; at 3.7 µM,-44%
same,growth inhibition,[7]; at 11.0 µM,3%
same,growth inhibition,[7]; at 33.0 µM,82% (active)
same,growth inhibition,[7]; at 100.0 µM,86% (active)
same,growth inhibition,[8]; [16],11%
same,growth inhibition,[8]; [17],21%
same,growth inhibition,[8]; at 50.0 µM,-16.6%
same,growth inhibition,[9]; at 1.2 µM,-12%
same,growth inhibition,[9]; at 3.7 µM,1%
same,growth inhibition,[9]; at 11.0 µM,4%
same,growth inhibition,[9]; at 33.0 µM,77% (active)
same,growth inhibition,[9]; at 100.0 µM,84% (active)
same,growth inhibition,[10]; [16],5%
same,growth inhibition,[10]; [17],-1%
same,growth inhibition,[10]; at 50.0 µM,-8.9%
same,growth inhibition,[11]; at 1.2 µM,-5%
same,growth inhibition,[11]; at 3.7 µM,23%
same,growth inhibition,[11]; [16],20%
same,growth inhibition,[11]; at 11.0 µM,5%
same,growth inhibition,[11]; at 33.0 µM,72% (active)
same,growth inhibition,[11]; [17],16%
same,growth inhibition,[11]; at 50.0 µM,-17.9%
same,growth inhibition,[11]; at 100.0 µM,74% (active)
same,growth inhibition,[12]; at 1.2 µM,-39%
same,growth inhibition,[12]; at 3.7 µM,-28%
same,growth inhibition,[12]; at 11.0 µM,20%
same,growth inhibition,[12]; at 33.0 µM,84% (active)
same,growth inhibition,[12]; at 100.0 µM,83% (active)
same,growth inhibition,[13]; at 1.2 µM,-2%
same,growth inhibition,[13]; at 3.7 µM,-11%
same,growth inhibition,[13]; at 11.0 µM,13%
same,growth inhibition,[13]; at 33.0 µM,82% (active)
same,growth inhibition,[13]; at 100.0 µM,88% (active)
same,growth inhibition,[14]; at 1.2 µM,-12%
same,growth inhibition,[14]; at 3.7 µM,-8%
same,growth inhibition,[14]; at 11.0 µM,4%
same,growth inhibition,[14]; at 33.0 µM,68%
same,growth inhibition,[14]; at 100.0 µM,79% (active)
same,growth inhibition,[15]; [16],42%
same,growth inhibition,[15]; [17],71% (active)
same,growth inhibition,[15]; at 50.0 µM,-61.4%
